Inconclusive results are not listed. Where a call stands in place of a potency, no number is given. Unmarked numbers belong to inactive results. The source made the active and inactive calls. Calls follow the shape of the dose curve; as a rule, active = well fitted activation curve with a large enough effect in the repeat runs; inconclusive = weak or mixed curves; inactive = flat fitted curve, though single readings scatter.
Potency is read from the fitted curve at half-maximal effect.

The nature of the experiment: A CellTox Green Cytotoxicity Assay to monitor cytotoxicity in HEK293 cells - 40 hour (AID 1224871). Also: nearly all actives have a fitted effect of over 45% in size. As to conditions: CellTox Green fluorescence; series mostly up to 76.8 µM. From the text: National Center for Advancing Translational Sciences [NCATS]
NIH Chemical Genomics Center [NCGC]
U.S. Environmental Protection Agency [EPA]
National Institutes of Environmental Health Sciences [NIEHS]
National Toxicology Program [NTP]
Cell-based models are critical for drug discovery. Determining the natural cytotoxic effects resulting from test compounds is an essential research activity. A CellTox Green Cytotoxicity Assay to monitor cytotoxicity in real time of continues cell culture during 40 hours of the compound treatment was used to screen Tox21 10K library compounds in Hek293 cells. CellTox Green Cytotoxicity Assay is a nonlytic, homogeneous, biofluorescent method to measure cytotoxicity in cell culture after experimental manipulation. The assay system uses a proprietary asymmetric cyanine dye that is excluded from viable cells but preferentially stains the dead cell's DNA. […] Viable cells produce no appreciable increases in fluorescence. Therefore, the fluorescence signal produced by the binding interaction with dead cell DNA is proportional to cytotoxicity.
The mixture of Hek293 cell suspension and reagents were dispensed at 600cells/6 ul/well in 1536-well tissue culture treated black solid bottom plates using a Multidrop dispenser. After the assay plates were incubated at a 37 C/5% CO2 incubator for 5 hours, 23 nL of compounds dissolved in DMSO, positive and negative controls was transferred to the assay plate by a pintool work station. The plates were incubated at 37 C for 40 hours. The fluorescence intensity were measured at 0h, 8h, 16h, 24h, 32h and 40h time points using ViewLux plate reader during compound treatment.
As to `N#Cc1ccc(C/C(=N/NC(=O)Nc2ccc(OC(F)(F)F)cc2)c2cccc(C(F)(F)F)c2)cc1`, the Potency entry was “inactive”.
Same read-out and setting: the value for `CC(C)(C)c1ccc(OC2CCCCC2O)cc1` (stereo not given) was 49 µM (active); that for `Oc1ccc(C2(c3ccc(O)c(C4CCCCC4)c3)CCCCC2)cc1C1CCCCC1` was “inactive”; that for `O=S(=O)(c1ccc(OCc2ccccc2)cc1)c1ccccc1O` was “inactive”.
The same measure, in the same setting: the value for `O=C1OCc2ccccc21` was “inactive”; that for `[Cl][Sc]([Cl])[Cl]` was “inactive”; that for `O=C(Nc1ccc([N+](=O)[O-])cc1)Nc1ccc([N+](=O)[O-])cc1` (tested in a mixture with another compound) was “inactive”.
Still for that read-out and setting: next, `[Cl][Dy]([Cl])[Cl]`: “inactive”; `Nc1ccc2c(S(=O)(=O)O)cccc2c1S(=O)(=O)O`: “inactive”; `NC(=O)C1CO1` (stereo not given): “inactive”.
In the case of `CC(Cc1ccc(O)c(O)c1)C(C)Cc1ccc(O)c(O)c1` (stereo not given), the Potency result was “inactive”.
Still for that read-out and setting: next, `CCC(O)CO` (stereo not given): “inactive”.
On the same count and under the same terms, the value for `Cc1ccc2n[nH]nc2c1` was “inactive”.
On to `SC1CCCCC1`, for which the Potency result is “inactive”.
The same measure, in the same setting: next, `CCOc1ccc([N+](=O)[O-])cc1`: 44.3 µM (active); `O=C1OC(O)C(C(Cl)Cl)=C1Cl` (stereo not given): “inactive”.
In the case of `C=C[Si](C)(C)Cl`, the cytotoxicity increase was -9.04% [at 6.97 µM].
With `C/C=C/C(=O)OCC(C)C`, the Potency entry is “inactive”.
The same measure, in the same setting: the value for `COc1cc(OC)nc(NC(=O)NS(=O)(=O)Nc2ccccc2C(=O)N(C)C)n1` was “inactive”; that for `CN1CCN(CCCN2c3ccccc3Sc3ccc(C(F)(F)F)cc32)CC1` was 26.8 µM (active).
Still for that read-out and setting: next, `[Cl][Eu]([Cl])[Cl]`: “inactive”.
On the same count and under the same terms, the value for `O=C(c1ccccc1)c1ccc(Cl)cc1` was “inactive”.
Turning to `C=CC(=O)OCCOC1C2CCC1C1CC=CC12` (stereo not given), the cytotoxicity increase is -0.257% [at 15.8 µM].
Take `CCOc1nc(F)cc2nc(S(=O)(=O)Nc3c(Cl)cccc3C(=O)OC)nn12`: the Potency result is “inactive”.
Still for that read-out and setting: the value for `C1CCSC1` was “inactive”.
Consider `CSc1ccc(O)cc1C`, for which the Potency result is “inactive”.
The same measure, in the same setting: the value for `CCc1cccc(C)c1N(C(=O)C(=O)O)C(C)COC` (stereo not given) was “inactive”.
Same read-out and setting: next, `C/C(=N\[Si](C)(C)C)O[Si](C)(C)C`: “inactive”.
Still for that read-out and setting: the value for `COC(=O)c1ccc([N+](=O)[O-])cc1` was “inactive”; that for `CC/C(=C(/c1ccc(O)cc1)c1ccc(OCCN(C)C)cc1)c1ccccc1` was 20.4 µM (active).
Turning to `O=C(N[C@H](CO)[C@H](O)c1ccc([N+](=O)[O-])cc1)C(Cl)Cl`, the Potency entry is “inactive”.
Consider `Cn1c(=O)[nH]c2ncn(C)c2c1=O`, for which the Potency result is “inactive”.
On the same count and under the same terms, next, `Cc1cccc(C)c1C`: “inactive”; `CN[C@H]1CC[C@@H](c2ccc(Cl)c(Cl)c2)c2ccc(S(N)(=O)=O)cc21`: 27.5 µM (active); `CCN(CC)c1ccc(C=O)c(O)c1`: “inactive”.
Same read-out and setting: next, `CCN(CC)c1ccc(N=Nc2ccccc2)cc1`: “inactive”; `Nc1ccc(Cl)c([N+](=O)[O-])c1`: “inactive”.
On to `CC1(C)[C@H](C(=O)OCc2cccc(Oc3ccccc3)c2)[C@@H]1C=C(Cl)Cl`, for which the Potency result is “inactive”.
On the same count and under the same terms, next, `CO[Si](OC)(c1ccccc1)c1ccccc1`: “inactive”.
Same read-out and setting: next, `c1ccc(-c2nc3ccccc3[nH]2)cc1`: “inactive”.

Source of the values: PubChem BioAssay (Tox21).
